Screens as filed in PubChem BioAssay.
Most compounds without a hit are left out; they make up all but 15% or so of the library.
Pf growth 48h: Primary qHTS for delayed death inhibitors of the malarial parasite plastid, 48 hour incubation | P. falciparum luciferase growth in erythrocytes, 48 h | Potency, µM (top dose mostly 28.7 µM), actives largely listed as inhibitors | actives 5.9% (n = 310,000) | AID 504832, 2011
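A one-generation exposure of luciferase-tagged malaria parasites in RPMI 1640/Albumax erythrocyte culture, 37 C and 5% CO2. Inhibition is inferred from decreased luminescence after adding detection reagent.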
Pf growth 96h: Primary qHTS for delayed death inhibitors of the malarial parasite plastid, 96 hour incubation; Potency, µM (series often up to 28.7 µM), usual class: inhibitors; AID 504834, 2011; actives 6.9% (n = 320,000); P. falciparum luciferase reporter growth, 96 h
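Plates of compound plus infected erythrocytes (2% hematocrit, 0.05% parasitemia final) incubate 96 hours, 37 C, 5% CO2. Detection reagent added; reduced luminescence from the parasites' luciferase reporter flags inhibition.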
Sm TGR inh: qHTS Assay for the Inhibitors of Schistosoma Mansoni Peroxiredoxins. Potency, µM (titrated, usually from 114 µM), hits mostly inhibitors. actives 3% (n = 360,000). Schistosoma mansoni thioredoxin glutathione reductase (TGR), Q962Y6. purified TGR, DTNB reduction, TNB absorbance 405 nm; also: nearly all actives have a fitted effect of over 60% in size
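First, TGR (20 nM dispensed) and NADPH were mixed with compound. Second, a 15 min room-temperature incubation followed. Third, further NADPH and then DTNB were added to start the reaction. Finally, TNB absorbance was monitored kinetically.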
SARS PLP yeast: qHTS of Yeast-based Assay for SARS-CoV PLP | actives 0.19% (n = 330,000) | S. cerevisiae expressing SARS-CoV PLpro, growth rescue | Potency, µM (titrated, usually from 32.9 µM), hits mostly activators; calls by dose curve; also: nearly all actives have a fitted effect of over 55% in size
HCV inhibitor: qHTS Assay for Inhibitors of Hepatitis C Virus (HCV); Huh7.5.1 HCVcc-Cre infection, luciferase reporter, 44 h; Potency, µM (highest dose often 41.8 µM), hits mostly inhibitors; actives 3.4% (n = 340,000); AID 651820, 2012
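Antiviral activity was scored by luciferase reporter output from cells infected with HCVcc-Cre (~0.5 moi) in presence of compound, 44 h infection period, cells seeded 1,000/well 4 h prior.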
HCMV antiviral: qHTS Assay for inhibitors of the human cytomegalovirus (HCMV). HFF cells, HCMV-luciferase reporter, 72 h; hits give low values. activity change, negative = inhibition, % at 57.5 µM. actives 4.5% (n = 410,000). AID 1259415, 2018; in the data active = activity change below about -60%; inconclusive = no clear call, values can overlap the other calls; inactive = above about -39%
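Steps: HFFs plated, 16 h 37C; compounds added; HCMV-luciferase added to MOI 1 PFU/cell; 72 h 37C; OneGlo reagent, 5 min room temperature; luminescence read, normalized to controls.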
Numbers stand for hits; 0 = inactive; ? = inconclusive; - = no result shown; [ ] = another dose, or the depositor's remark. Unless noted, calls follow the shape of the dose curve; as a rule, active = well fitted curve in the direction sought with a large enough effect; inconclusive = small, poorly fitted or top-dose-only effect, or another doubt; inactive = no such curve, though single readings can be large; an effect the other way counts as inactive or inconclusive.

SMILES | Pf growth 48h | Pf growth 96h | Sm TGR inh | SARS PLP yeast | HCV inhibitor | HCMV antiviral
O=C(Nc1cccnc1)c1cc(-c2ccccc2O)on1 | 0 | 0 | 0 | 0 | 0 | ?
CCC(=O)c1ccc(N2CCCCC2)c(F)c1 | 0 | 8.3µM | 0 | 0 | 0 | 0
O=c1[nH]c(C2CCN(S(=O)(=O)c3ccc(S(=O)(=O)NC4CC4)cc3)CC2)nc2c1nnn2Cc1ccccc1 | 3.7µM | 0 | 0 | 0 | 0 | ?
CCC(C)[C@H]1COCCS(=O)(=O)N1Cc1ccccc1 (some centres not stated) | 0 | 0 | 0 | 0 | 0 | 0
Cc1ccc(-n2ncc(Br)c(Br)c2=O)cc1 | 0 | 0[5.75 µM] | 6.3µM | 0 | ? | -
C#CCOCCOCCOCCNc1nc(N2CCN(C(=O)CCCCCCCCCCNC(=O)Cn3cc(CCCCCN)nn3)CC2)nc(N2CCN(C(=O)CCCCCCCCCCNC(=O)[C@H](CO)n3cc(CCCCCN)nn3)CC2)n1 | 1µM | 2.9µM | 40µM | 0 | 32µM | -
CN1CCN(NC(=O)Nc2cccc(F)c2)CC1 | 0 | ? | 0 | 0 | 0 | 0
Cc1ncc(CN2CCC(C(=O)Nc3cccc(-c4cscn4)c3)CC2)cn1 | 0 | ? | 0 | 0 | ? | ?
O=C(NCc1nnc(SCC(=O)N2CCC(Cc3ccccc3)CC2)o1)c1ccccc1F | 0 | 13µM | 0 | 0 | ? | 0
CCCc1cc(=O)oc2c(C)c3c(cc12)CN(CCc1ccc(Cl)cc1)CO3 | - | - | 0 | - | - | 0
COc1cccc([C@@H]2CC=C(C(=O)O)[C@H](c3ccc(Cl)cc3)N2S(=O)(=O)c2ccc(C)cc2)c1 | ? | 9.28µM | 0 | 0 | 0 | 0
CCCCN(C)C(=O)C1CCCN(c2ncnc3onc(-c4ccc(F)cc4)c23)C1 (configuration not stated) | - | - | 0 | - | - | 0
Cc1ccc(-n2nc3c(N4CCC(C(=O)NCCc5ccccc5C)CC4)nnc(C)c3c2C)cc1 | ? | 0 | 0 | 0 | 7.9µM | 0
Cc1ccc(C(=O)OC(C)C(=O)N(C)C2CCCCC2)cc1S(=O)(=O)N1CCCCC1 (configuration not stated) | 12µM | ? | 0 | 0 | ? | 0
Cc1ccc(-c2nc(NC(=O)c3nn(C)cc3[N+](=O)[O-])sc2C)cc1C | 0 | - | 0 | 0 | ? | -107
CCOc1cccc2cc(C(=O)NCc3ccc(C)cc3)c(=N)oc12 | 0 | 0 | 0 | 0 | 0 | 0
Cc1onc(-c2c(Cl)cccc2Cl)c1COC(=O)c1ccc(Cl)cc1 | ? | 13.1µM | 0 | 0 | ? | 0
COc1ccccc1CNC(=O)CCC(=O)N1Cc2cccc(OC)c2Oc2ncccc21 | 0 | 9.3µM | 0 | 0 | 0 | 0
Cc1sc2c(c1C)c(=O)n(-c1ccccc1)c(=O)n2CC(=O)c1ccc(Cl)cc1 | - | - | 0 | - | - | 0
CCn1c(SCC(=O)c2c(N)n(C3CC3)c(=O)[nH]c2=O)nc2cc(S(N)(=O)=O)ccc21 | ? | ? | 0 | 0 | ? | 0
O=C(NNC1CC(=O)N(c2ccc(Br)cc2)C1=O)c1cccs1 (configuration not stated) | 0 | 0 | ? | 0 | 0 | 0
Cc1nn(C)c(C)c1N=Cc1c(O)ccc2ccccc12 | - | 8.28µM | 0[11.4 µM] | 0 | 0 | 0
Cc1ccc(C(=O)Nc2ccc3c(c2)C(=O)N(C)C3=O)c(C)c1 | 0 | 0 | 0 | 0 | 0 | ?
Cc1cc(F)ccc1NC(=S)NC1CCCC1 | ? | 0 | 0 | 0 | 0 | 0
O=C(c1ccc2c(c1)OCCO2)N1CCN(c2ccc(C(F)(F)F)cn2)CC1 | - | - | - | - | - | -60
SMILES | Pf growth 48h | Pf growth 96h | Sm TGR inh | SARS PLP yeast | HCV inhibitor | HCMV antiviral
CO/N=C/c1ccc(N2CCN(C(=O)c3cccc(C(F)(F)F)c3)CC2)c([N+](=O)[O-])c1 | ? | ? | 0 | 0 | ? | 0
O=C(OCCOc1ccccc1)c1cccc(S(=O)(=O)N2CCOCC2)c1 | ? | ? | 0 | 0 | 0 | 0
CCC(NS(=O)(=O)c1ccc2c(c1)Cc1cc(S(=O)(=O)NC(CC)C(=O)O)ccc1-2)C(=O)O (configuration not stated) | 0 | 0 | 0 | 0 | 0 | 0
CC(C)(C)c1ccc(C(=O)N2CCN(C(=O)C3CCCCC3)CC2)cc1 | ? | 10µM | 0 | 0 | 0 | -77
CCOC(=O)c1c(N/N=C/c2ccncc2)n[nH]c1C | 0 | 0 | 0 | 0 | 0 | 0
CC(C)NC(=O)CCN1C(=O)c2ccccc2Sc2ncccc21 | 0 | 6.6µM | 0 | 0 | 0 | 0
Cc1nc2c(C(=O)Nc3ccc(N4CCCC(O)C4)cc3)snc2c(=O)[nH]1 (configuration not stated) | 1.7µM | ? | 0 | 0 | 0 | 0
Cc1ccc(NC(=O)CCn2cccc2)cc1Cl | 0 | 0 | 35.5µM | 0 | 0 | 0
Cc1ccc(CNC(=O)C(=O)NCC(c2cccs2)S(=O)(=O)c2ccccc2)cc1 (configuration not stated) | - | - | 0 | - | - | ?
O=C(c1ccc(S(=O)(=O)NCC2CCCO2)cc1)N1CCN(c2cccc(Cl)c2)CC1 (configuration not stated) | 0[5.75 µM] | 0 | 0 | 0 | 11µM | -70
O=C(Nc1cc(Cl)cc(Cl)c1)c1ccc(F)c(S(=O)(=O)N2CCCCCC2)c1 | - | - | 0 | - | - | 0
O=C(Nc1ccc(Cl)cc1)C1CCCN(c2ncnc3c2nc2n3CCCCC2)C1 (configuration not stated) | ? | ? | 0 | 0 | ? | ?
COc1ccccc1-c1cn[nH]c1-c1ccc(OCc2ccc(F)cc2)cc1O | 13µM | 10µM | 0 | 0 | ? | 0
Cc1cc(C(=O)CSc2cccc[n+]2[O-])c(C)n1-c1ccc(Br)cc1 | 0 | 6.6µM | 0 | 0 | - | -
CCCn1c(CCC(=O)O)ccc1-c1ccc(F)cc1 | 0 | 9.3µM | ? | 0 | 0 | 0
O=C(CCC(=O)OCC(=O)c1ccc(Cl)cc1)NC1CCCCC1 | 0 | 0 | 0 | 0 | 0 | -105
Cc1ccc(-c2nc(C(Cl)Cl)c3ccccc3n2)cc1 | ? | ? | 0 | 0 | 3.55µM | 0
Cc1cc(C)c(C(=O)CSc2nnc(-c3cccnc3)n2C)c(C)c1 | 11.7µM | - | ? | 0 | 0 | 0
Nc1ncn(-c2ncc(C(F)(F)F)cc2Cl)n1 | 0 | ? | 0 | 0 | 0 | 0
CCOC(=O)c1cc(C)n(Cc2ccc(OCC)c(OC)c2)c1C | 1.7µM | - | 0 | 0 | 11µM | 0
